Laboratory results taken from the supplement of paper PMC13380429.

tested on: Vero E6 infected with SARS-CoV-2; assay: morphology score (similarity to uninfected cells); higher = more like uninfected cells; conditions: 24 h

| Compound | morphology score |
| --- | --- |
| C=CC(=O)Nc1cccc(C)c1Nc1ncc2cc(-c3c(Cl)c(OC)cc(OC)c3Cl)ccc2n1 (10 µM) | 0.567 |
| Nc1nccc(-c2c(-c3ccc(F)cc3)ncn2C2CCCCC2)n1 (0.833333 µM) | 0.197 |
| O=C(O)CCCCC(CCSCc1ccccc1)SCc1ccccc1 (stereo not given) (10 µM) | 0.195 |
| FC(F)(F)C(F)(F)C(F)(F)N(C(F)(F)C(F)(F)C(F)(F)F)C(F)(F)C(F)(F)C(F)(F)F [perfluamine] (10 µM) | 0.16 |
| CNC(=O)[C@@H](NC(=O)[C@H](CC(C)C)[C@H](O)C(=O)NO)C(C)(C)C [marimastat] (10 µM) | -0.0923 |
| N[C@@H](Cc1cc(CP(=O)(O)O)cc(-c2ccccc2Cl)c1)C(=O)O (10 µM) | 0.0155 |
| Cn1c(NCCN(CCO)CCCc2ccc([N+](=O)[O-])cc2)cc(=O)n(C)c1=O [nifekalant] (10 µM) | -0.0636 |
| Nc1ncnc(Nc2ccc(Cl)cc2)n1 [chlorazanil] (10 µM) | 0.133 |
| Cc1cc(-c2nc(-c3ccc(OC(F)(F)F)cc3)no2)nn1Cc1ccnc(N2CCN(C3CC3)CC2)c1 (10 µM) | 0.0825 |
| CN1CCN(c2ccc(Nc3ncc4cc(C#N)c(=O)n(C5CCCC5)c4n3)cc2)CC1 (0.833333 µM) | 0.153 |
| C/C=C1\NC(=O)[C@H]2CSSCC/C=C/[C@H](CC(=O)N[C@H](C(C)C)C(=O)N2)OC(=O)[C@H](C(C)C)NC1=O [romidepsin] (10 µM) | -0.211 |
| CCOCOC[C@H](C[C@H](C)C(=O)NO)NC(=O)c1ccc(Oc2ccccc2)cc1 (10 µM) | 0.131 |
| CCC(=O)NC[C@@H]1C[C@H]1c1cccc2c1CCO2 [tasimelteon] (10 µM) | 0.169 |
| Oc1cc(O)c2c(c1)O[C@H](c1ccc(O)c(O)c1)[C@H](O)[C@H]2c1c(O)cc(O)c2c1O[C@H](c1ccc(O)c(O)c1)[C@H](O)C2 [procyanidin-B-2] (10 µM) | 0.114 |
| Nc1ccc2ncnc(NCCc3ccc(Oc4ccccc4)cc3)c2c1 (10 µM) | -0.17 |
| CN1C2C=C(c3sccc3Br)CC1CC2 (stereo not given) (10 µM) | 0.427 |
| COc1cccc(/C=N/N=C/c2cccc(OC)c2)c1 (10 µM) | 0.132 |
| O=C(O)c1ccccc1Nc1cccc(OCc2ccc3ccccc3n2)c1 (10 µM) | 0.0319 |
| C[C@@H](Nc1cc(F)cc(F)c1)c1cc(C(=O)N(C)C)cc2c(=O)cc(N3CCOCC3)oc12 (10 µM) | -0.225 |
| CN[C@@H]1[C@@H](O[C@H]2O[C@H](CO)[C@@H](N)[C@H](O)[C@H]2O)O[C@H]2C[C@@H](N)[C@@H](O[C@H]3[C@H](O)[C@@H](O)[C@H](N)C[C@@H]3N)O[C@@H]2[C@@H]1O [apramycin] (10 µM) | 0.0655 |

| Compound | morphology score |
| --- | --- |
| O=C(NCc1ccc2c(c1)OCO2)c1c(Cl)cccc1Cl [alda-1] (10 µM) | 0.107 |
| CCn1c(=O)c(-c2ccc(Cl)cc2Cl)cc2cnc(Nc3ccc(N4CCNCC4)c(F)c3)nc21 (0.833333 µM) | 0.097 |
| CCCc1c(OCCCCc2nnn[nH]2)ccc(C(C)=O)c1O [tomelukast] (10 µM) | -0.0661 |
| CC(=O)[C@H]1CC[C@H]2[C@@H]3CC[C@H]4C[C@](C)(O)CC[C@]4(C)[C@H]3CC[C@]12C [ganaxolone] (10 µM) | -0.0442 |
| Cc1c(C(=O)NN2CCOCC2)nn(-c2ccc(Cl)cc2Cl)c1-c1ccc(I)cc1 (10 µM) | 0.11 |
| CCCCCCCCCCCCCCCCCCCCCC(=O)O (10 µM) | 0.0564 |
| COc1ncc2cc(C(=O)Nc3cc(C(=O)NCc4cccc(Cl)c4)ccc3Cl)c(=O)[nH]c2n1 (10 µM) | -0.0693 |
| CC(=O)NCC(=O)N1[C@@H]2CC[C@H]1c1ccc(Nc3ncc(C(F)(F)F)c(NC4CCC4)n3)cc12 (0.833333 µM) | -0.071 |
| CCN1CCCC1CNC(=O)c1cc(S(=O)(=O)CC)c(N)cc1OC (stereo not given) [amisulpride] (10 µM) | 0.114 |
| Oc1cc(CNC(=S)/C=C/c2cc(O)c(O)c(Br)c2)cc(O)c1O (0.833333 µM) | 0.194 |
| CC(C)n1cnc2c(C(=O)N[C@H]3CN4CCC3CC4)cc(Cl)cc21 (10 µM) | 0.38 |
| C=C(C)[C@@H]1CC[C@]2(C(=O)O)CC[C@]3(C)[C@H](CC[C@@H]4[C@@]5(C)CC[C@H](OC(=O)CC(C)(C)C(=O)O)C(C)(C)[C@@H]5CC[C@]43C)[C@@H]12 [bevirimat-dimeglumine] (10 µM) | -0.0115 |
| CO[C@H]1C[C@H](O[C@H]2[C@H](C)O[C@@H](O[C@@H]3/C(C)=C/C[C@@H]4C[C@@H](C[C@]5(C=C[C@H](C)[C@@H](C6CCCCC6)O5)O4)OC(=O)[C@@H]4C=C(C)[C@@H](O)[C@H]5OC/C(=C\C=C\[C@@H]3C)[C@]54O)C[C@@H]2OC)O[C@@H](C)[C@@H]1O [doramectin] (0.833333 µM) | 0.0705 |
| COc1c(N2CCNC(C)C2)c(F)cc2c(=O)c(C(=O)O)cn(C3CC3)c12 (stereo not given) [gatifloxacin] (10 µM) | 0.0682 |
| CN1C[C@@H](NS(=O)(=O)N(C)C)C[C@@H]2c3cccc4c3c(cn4C)C[C@H]21 [mesulergine] (10 µM) | 0.205 |
| CCCCCC(O)CCCC(=O)O (stereo not given) (10 µM) | 0.00301 |
| CNC(=N)NC(=O)Nc1c(C)cccc1C [lidamidine] (10 µM) | -0.327 |
| COC(=O)C1=CO[C@@H](O[C@@H]2O[C@H](CO)[C@@H](O)[C@H](O)[C@H]2O)[C@@H]2C(CO)=CC[C@H]12 [geniposide] (10 µM) | -0.322 |
| CSc1ccc2c(c1)[C@H](N1CCN(C)CC1)Cc1ccccc1S2 (racemic) [metitepine] (0.833333 µM) | -0.0536 |
| Oc1ccc(OCc2ccccc2)cc1 [monobenzone] (10 µM) | -0.207 |
